For 9 compounds, outcome and AC50 results are on record in PubChem BioAssay (EPA / NIEHS).

The term AC50 denotes the concentration at which the activity in the assay is half-maximal.

Results filed as inconclusive are left out. Calls of active or inactive are those of the source. The calls were made as follows, unless noted: active = hit-call score of the fitted dose curve at least 0.9, where 1 is the maximum; inconclusive = response in the unintended direction; inactive = score below 0.9.

Assay [1] is described as follows: Tanguay_ZF_120hpf_YSE_legacy: (Legacy) Oregon State University Tanguay Lab 120 Hour Post-fertilization zebrafish Assay for Yolk Sac Edema (AID 2283634).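 As to AC50: actives raise the incidence of yolk sac edema above the DMSO baseline.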 A digest of the protocol:
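Dechorionate (pronase, 4 hpf) → place one 6 hpf embryo per well → static compound exposure, sealed and foil-covered, 28C, to 120 hpf → record yolk sac edema as present or absent. Final DMSO 0.64%.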

Assay [2] in a line: Tanguay_ZF_120hpf_SNOU_legacy: (Legacy) Oregon State University Tanguay Lab 120 Hour Post-fertilization zebrafish Assay for Snout Malformation (AID 2283637). A digest of the protocol:
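Binary brightfield scoring of snout malformation at 120 hpf. Dechorionated 5D wild-type embryos, one per well, static exposure from 6 hpf at 28C, sealed and dark; final DMSO 0.64% (vol/vol), DMSO as baseline; 5uM trimethyltin chloride positive control.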

Assay [3] is described as follows: Tanguay_ZF_120hpf_PE_legacy: (Legacy) Oregon State University Tanguay Lab 120 Hour Post-fertilization zebrafish Assay for Pericardial Edema (AID 2283640).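 As to AC50: potency for increased incidence of pericardial edema versus DMSO baseline.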 The method, boiled down: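 Embryos from wild-type 5D adults were staged, then dosed in 0.64% DMSO. They were kept sealed in the dark at 28C until 120 hpf. Pericardial edema was then recorded as present or absent.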

Assay [4] is described as follows: Tanguay_ZF_120hpf_BRAI_legacy: (Legacy) Oregon State University Tanguay Lab 120 Hour Post-fertilization zebrafish Assay for Brain Malformation (AID 2283641). A digest of the protocol: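 Wild-type 5D larvae, static waterborne exposure to 120 hpf, 28C, 0.64% v/v DMSO. Brightfield scoring of brain defects, binary; dead embryos excluded. Positive ctrl 5uM trimethyltin chloride.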

Assay [5] is described as follows: Tanguay_ZF_120hpf_PFIN_legacy: (Legacy) Oregon State University Tanguay Lab 120 Hour Post-fertilization zebrafish Assay for Pectoral Fin Malformation (AID 2283648).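 Also: each larva judged yes or no for fin defect by brightfield with dead larvae skipped.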 A digest of the protocol:
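Binary pectoral fin malformation call at 120 hpf by brightfield microscopy; 5D wild-type zebrafish, chorion removed at 4 hpf, one embryo per well from 6 hpf, static exposure at 28C; DMSO (0.64% final) as baseline.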

Assay [6] can be described thus: Tanguay_ZF_120hpf_CFIN_legacy: (Legacy) Oregon State University Tanguay Lab 120 Hour Post-fertilization zebrafish Assay for Caudal Fin Malformation (AID 2283649). A digest of the protocol:
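Binary presence or absence of caudal fin malformation at 120 hpf, read by brightfield microscopy, with DMSO as baseline. Larvae came from 5D wild-type embryos exposed statically from 6 hpf at 28C after pronase dechorionation.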

Assay [7] is described as follows: Tanguay_ZF_120hpf_PIG_legacy: (Legacy) Oregon State University Tanguay Lab 120 Hour Post-fertilization zebrafish Assay for Pigmentation Malformation (AID 2283650). The method, boiled down: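 Brightfield scoring of pigmentation malformation at 120 hpf, recorded as binary present/absent per larva. Exposure: dechorionated 5D wild-type embryos, one per well, static from 6 hpf at 28C, final DMSO 0.64% (vol/vol). Dead embryos not scored.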

Assay [8] is described as follows: Tanguay_ZF_120hpf_CIRC_legacy: (Legacy) Oregon State University Tanguay Lab 120 Hour Post-fertilization zebrafish Assay for Circulatory Malformation (AID 2283651). A digest of the protocol: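 Binary circulatory-malformation call at 120 hpf via brightfield imaging, relative to DMSO controls. Embryos (5D strain, chorion removed) received static, light-shielded exposure at 28C.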

Assay [9] can be described thus: Tanguay_ZF_120hpf_TRUN_legacy: (Legacy) Oregon State University Tanguay Lab 120 Hour Post-fertilization zebrafish Assay for Truncated Body (AID 2283655). A digest of the protocol:
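Truncated body is recorded as a binary endpoint at 120 hpf by brightfield imaging of wild-type 5D larvae. Exposure runs statically from 6 hpf at 28C with 0.64% DMSO; embryos dying earlier are not scored.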

A short description of assay [10]: Tanguay_ZF_120hpf_NC_legacy: (Legacy) Oregon State University Tanguay Lab 120 Hour Post-fertilization zebrafish Assay for Notochord and Tail Malformation (AID 2283656). A digest of the protocol:
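Binary notochord-distortion calls, made by brightfield inspection, form the read-out; activity is fitted in the positive direction against DMSO. Exposure ran statically from 6 to 120 hpf at 28C with 0.64% DMSO.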

The nature of assay [11]: Tanguay_ZF_120hpf_AXIS_legacy: (Legacy) Oregon State University Tanguay Lab 120 Hour Post-fertilization zebrafish Assay for Body Axis Malformation (AID 2283635). The method, boiled down: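 Chorion is removed with pronase at 4 hpf, then single 6 hpf embryos are dosed (final DMSO 0.64%) and held statically at 28C in sealed, foil-covered plates. At 120 hpf body axis malformation is recorded as present or absent.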

Assay [12] can be described thus: Tanguay_ZF_120hpf_JAW_legacy: (Legacy) Oregon State University Tanguay Lab 120 Hour Post-fertilization zebrafish Assay for Jaw Malformation (AID 2283638).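 As to AC50: active means more embryos with jaw malformation than DMSO controls.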 The method, boiled down:
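Steps: dechorionate 4 hpf embryos (pronase); plate 1/well at 6 hpf; add test chemical, 0.64% DMSO final; seal, cover, hold at 28C statically to 120 hpf; score jaw defect presence/absence microscopically. Dead embryos not scored.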

The nature of assay [13]: Tanguay_ZF_120hpf_OTIC_legacy: (Legacy) Oregon State University Tanguay Lab 120 Hour Post-fertilization zebrafish Assay for Otic Vesicle Malformation (AID 2283639). A digest of the protocol:
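Wild-type zebrafish larvae, whole-embryo exposure from early stage to 120 hpf at 28C. Binary brightfield scoring of otic vesicle morphology, fitted in the positive direction against the DMSO baseline.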

Assay [14] is described as follows: Tanguay_ZF_120hpf_SWIM_legacy: (Legacy) Oregon State University Tanguay Lab 120 Hour Post-fertilization zebrafish Assay for Swim Bladder Malformation (AID 2283654).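 Also: swim bladder malformation in each larva scored yes or no under brightfield.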 The method, boiled down: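 Tropical 5D embryos dechorionated at 4 hpf; 1 embryo/well from 6 hpf; static, sealed, dark exposure at 28C until 120 hpf; final DMSO 0.64%; 5uM trimethyltin chloride positive control; swim bladder defect recorded yes/no; dead embryos not scored.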

A short description of assay [15]: Tanguay_ZF_120hpf_SOMI_legacy: (Legacy) Oregon State University Tanguay Lab 120 Hour Post-fertilization zebrafish Assay for Somite Malformation (AID 2283647). The method, boiled down:
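Read-out: presence or absence of somite malformation in 120 hpf larvae, gain-of-signal relative to DMSO baseline. Embryos lacked chorion (pronase, 4 hpf) and were exposed statically from 6 hpf at 28C; dead larvae not scored.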

Read-out in assay [16]: kallikrein-3 (KLK3), KLK3 (gene 354)
Nature of the assay: LTEA_HepaRG_KLK3: Life Technologies and Expression Analysis (LTEA) Assay for kallikrein-3 (KLK3) using HepaRG (AID 2283652; active = hit-call score of the fitted dose curve at least 0.9, where 1 is the maximum; inactive = score below 0.9). Conditions: mRNA level, 48 h; actives raise or lower the signal. A digest of the protocol: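 KLK3 transcript levels were measured by TaqMan qRT-PCR with normalisation to three housekeeping genes. HepaRG cultures received chemicals for 48 h at up to 100 uM (half-log, 8 points, 0.5% DMSO vehicle), fitted in both directions against DMSO.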

Read-out in assay [17]: solute carrier (SLC22A6), SLC22A6 (gene 9356)
Nature of the assay: LTEA_HepaRG_SLC22A6: Life Technologies and Expression Analysis (LTEA) Assay for solute carrier (SLC22A6) using HepaRG (AID 2283653; active = hit-call score of the fitted dose curve at least 0.9, where 1 is the maximum; inactive = score below 0.9). Conditions: mRNA level, 48 h; actives raise or lower the signal. The method, boiled down: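 Read-out is SLC22A6 transcript level by qRT-PCR, normalised to three housekeeping genes and fitted for gain or loss relative to 0.5% DMSO vehicle. Human HepaRG cells received chemicals at up to 100 uM for 48 h.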

Read-out in assay [18]: solute carrier (SLC10A1), SLC10A1 (gene 6554)
Description: LTEA_HepaRG_SLC10A1: Life Technologies and Expression Analysis (LTEA) Assay for solute carrier (SLC10A1) using HepaRG (AID 2283657; active = hit-call score of the fitted dose curve at least 0.9, where 1 is the maximum; inactive = score below 0.9). Conditions: mRNA level, 48 h; actives raise or lower the signal. The method, boiled down: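 HepaRG, 48 h exposure, 8-pt half-log curve from 100 uM in 0.5% DMSO, duplicates. Read-out: TaqMan qRT-PCR of SLC10A1 mRNA, normalized to three housekeeping genes. Gain/loss fit vs DMSO baseline.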

Read-out in assay [19]: matrix metalloproteinase-1 (MMP1), MMP1 (gene 4312)
Description: LTEA_HepaRG_MMP1: Life Technologies and Expression Analysis (LTEA) Assay for matrix metalloproteinase-1 (MMP1) using HepaRG (AID 2283658; active = hit-call score of the fitted dose curve at least 0.9, where 1 is the maximum; inactive = score below 0.9). Conditions: mRNA level, 48 h; actives raise or lower the signal. The method, boiled down:
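HepaRG, ~100,000 cells/well, 48 h pre-culture; serum-free induction medium; test chemical 8 conc (max 100 uM, half-log), duplicate, 48 h; 0.5% DMSO; qRT-PCR MMP1, housekeeping-normalized; gain/loss fit vs DMSO.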

Consider `CCNc1nc(Cl)nc(NC(C)(C)C#N)n1`, for which the result in assay [1], in assay [2], in assay [3], in assay [4], in assay [5] and in assay [6] was inactive. Also, the call in assay [7], in assay [8], in assay [9] and in assay [10] was inactive.

In the case of `CC(=NC#N)N(C)Cc1ccc(Cl)nc1`, the result in assay [1], in assay [11], in [2], in assay [12], in assay [13] and in [4] was inactive. Moreover, the call in [5], in [6], in assay [7], in assay [8], in assay [9] and in assay [10] was inactive.

On to `CCCSP(=O)(OCC)Oc1ccc(Br)cc1Cl` (centres undefined), for which the outcome in [1], in assay [11], in assay [2], in assay [12], in assay [13] and in [3] was inactive. For the same compound, the call in [4], in assay [5], in [6], in assay [7], in assay [14] and in assay [9] was inactive.

On to `N#CSCSC#N`, for which the result in assay [1], in [11], in assay [2], in assay [13], in assay [3] and in [15] was inactive. In addition, the compound was classed as inactive in assay [5], in [6], in assay [8], in assay [14] and in assay [9].

On to `CCCSP(=O)(OCC)SCCC`, for which the compound was called inactive in assay [1], in assay [11], in assay [2], in [12], in [13] and in [3]. Also, the compound was classed as inactive in assay [5], in assay [6], in assay [7], in assay [8], in [14] and in assay [9].

For the compound `CCOP(=O)(SC(C)CC)N1CCSC1=O` (centres undefined), the compound was called inactive in assay [1], in assay [11], in [2], in [12], in [13] and in assay [3]. Further, the result in assay [4], in assay [5], in [6], in [7], in [8] and in assay [9] was inactive. Also, in [10], the compound was called inactive.

Turning to `CC(C)N(C(=O)SCC(Cl)=C(Cl)Cl)C(C)C`, the call in assay [1], in [11], in assay [2], in assay [13], in assay [3] and in [4] was inactive. The outcome in assay [5], in assay [7], in assay [8] and in [9] was inactive.

Consider `CNC(=O)Oc1cccc2c1OC(C)(C)O2`, for which the compound was called inactive in [1], in assay [11], in assay [2], in assay [12], in [13] and in [3]. Also, the compound was classed as inactive in assay [4], in assay [5], in assay [6], in assay [7], in assay [16] and in assay [17]. For the same compound, the call in assay [14], in assay [9], in [18] and in [19] was inactive.

For the compound `CON=C(C(=O)OC)c1ccccc1CON=C(C)c1cccc(C(F)(F)F)c1`, the AC50 in [1] was 7.29 µM (active); in [2], 4.07 µM (active); in assay [12], 5.3 µM (active); in assay [3], 8.26 µM (active); in assay [4] it was 6.64 µM (active). Besides, the result in assay [11], in assay [13], in assay [5], in assay [6], in assay [7] and in assay [8] was inactive. For the same compound, the result in [9] and in assay [10] was inactive.
